Tb PFK inh-1 – T. brucei PFK enzyme inhibition; T. brucei PFK, ADP-Glo luminescence; Potency, µM (series often up to 57.5 µM), without a hit: at the top dose activity, negative = inhibition, actives largely listed as inhibitors; 0.17% of 330,000 active;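 further: potency means the concentration at half of the fitted maximal effect; 0% = uninhibited 1x PFK enzyme wells and -100% = no-enzyme wells; nearly all actives have a fitted effect of over 60% in size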
Target sequence (O15648 whole entry, looked up): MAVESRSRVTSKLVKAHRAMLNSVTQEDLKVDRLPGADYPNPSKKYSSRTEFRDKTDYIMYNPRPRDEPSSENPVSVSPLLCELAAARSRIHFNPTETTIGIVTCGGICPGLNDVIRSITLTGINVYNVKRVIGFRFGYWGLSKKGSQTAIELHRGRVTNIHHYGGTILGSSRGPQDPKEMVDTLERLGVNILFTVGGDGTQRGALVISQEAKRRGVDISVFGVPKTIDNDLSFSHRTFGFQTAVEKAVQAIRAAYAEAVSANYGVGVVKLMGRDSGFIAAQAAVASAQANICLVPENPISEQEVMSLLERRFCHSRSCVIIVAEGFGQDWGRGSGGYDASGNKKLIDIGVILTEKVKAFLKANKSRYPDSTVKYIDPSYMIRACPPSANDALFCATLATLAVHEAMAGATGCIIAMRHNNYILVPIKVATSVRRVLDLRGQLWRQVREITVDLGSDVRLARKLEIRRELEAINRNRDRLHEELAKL
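Luminescent ADP detection (ADP-Glo, two-step: ATP depletion then ADP-to-ATP conversion for luciferase) reported PFK activity after 45 min room-temperature reaction of 1.25 nM enzyme with 0.5 mM F6P and 0.1 mM ATP at pH 8.0.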
Pin1 inhibitor – human Pin1 inhibition | 0.009% of 390,000 active | Pin1 FP peptide displacement, HiFluor488, 10 min | Potency, µM (titrated, usually from 115 µM), for the others: at the highest dose activity, negative = inhibition, most hits filed as inhibitors | Q13526; active means well fitted inhibition curve with a large enough effect in the polarisation, with a control signal flat, not every such curve was filed as active; inconclusive means small, poorly fitted or top-dose-only effect, or effect the other way, or a change in a side signal; inactive means no such curve, though single readings can be large or run the other way; the % refers to the polarisation; further: potency means the concentration at half of the fitted maximal effect; on the % scale 0 is the no-effect control and ±100 the full control effect
Target sequence (Q13526 whole entry, looked up): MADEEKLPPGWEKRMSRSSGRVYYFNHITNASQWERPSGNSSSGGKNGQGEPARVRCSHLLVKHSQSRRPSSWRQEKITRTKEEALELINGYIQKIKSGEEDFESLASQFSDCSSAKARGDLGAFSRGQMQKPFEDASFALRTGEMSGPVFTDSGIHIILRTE
USP2a block – blocks human ubiquitin-specific protease USP2a; USP2 core, Ub-CHOP2 coupled fluorogenic reporter, 485/531; Potency, µM (top dose mostly 38.3 µM), without a hit: at the top dose activity change, negative = inhibition, actives largely listed as inhibitors; 0.01% of 330,000 active; AID 463254;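 further: potency means the concentration at half of the fitted maximal effect; plate controls were DMSO wells for no effect and full inhibition by NEM control for full effect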
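Cell-free coupled assay: 10nM USP2 core preincubated 30min RT with compound in Tris-HCl pH 8.0/CaCl2/CHAPS buffer, then 25nM Ub-CHOP2 and 25nM reporter substrate; fluorescence (Ex 485/Em 531) read after 60min RT, normalized to NEM inhibition, concentration-response curves fitted.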
PI4K2A block – inhibitors of human PI4K2A; 0.13% of 420,000 active; Q9BTU6; purified PI4K2A, ADP-Glo luminescence, 1 h; active compounds read low; activity change, negative = inhibition, % at 76.9 µM; in the data active means activity change below about -50%; inconclusive means mostly about -30% to -49%;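 further: -100% = wells without enzyme as full effect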
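Compounds are screened against recombinant PI4K2A using PI as substrate and ATP, the latter dispensed at 300 microM. Reactions run one hour at ambient temperature before ADP-Glo detection; full inhibition defined by wells lacking enzyme.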
Tb PGK inh – T. brucei PGK inhibition; Potency, µM (highest dose often 57.5 µM), for inactives: at the highest dose activity change, negative = inhibition, most hits filed as inhibitors; 0.043% of 380,000 active; P07378; PGK/GAPDH coupled, Kinase-Glo luminescence, 60 min; further: potency means the concentration at half of the fitted maximal effect; on the % scale 0 is the no-effect control and ±100 the full control effect; nearly all actives have a fitted effect of over 60% in size
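Luminescent ATP detection (Kinase-Glo Plus) follows a 60-minute room-temperature incubation, with wells lacking PGK as controls. Buffer: 100 mM TEA (pH 7.6), 5 mM MgCl2, 0.01% Tween-20. Coupling enzyme GAPDH (100 nM final) supplies unstable 1,3-BPG in-well.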
TbPFK ATP – inhibits T. brucei PFK measured by ATP depletion | shares compounds with Tb PFK inh-1 | 47% of 1,100 active | Tb PFK enzyme, ATP depletion, Kinase-Glo Plus luminescence | Potency, µM (series often up to 57.5 µM), inactives show at the highest dose inhibition | AID 504636; calls by dose curve; further: potency means the concentration at half of the fitted maximal effect; nearly all actives have a fitted effect of over 60% in size
Tb PFK inh-2 – validation of T. brucei phosphofructokinase inhibitors; shares compounds with Tb PFK inh-1; purified T. brucei PFK, ADP-Glo luminescence, 45 min; Potency, µM (series often up to 57.5 µM), inactives show at the top dose activity change, negative = inhibition, hits mostly inhibitors; 41% of 1,100 active; AID 504637;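 further: potency means the concentration at half of the fitted maximal effect; plate controls were full PFK enzyme control for no effect and no enzyme control for full effect; nearly all actives have a fitted effect of over 60% in size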
* = called active by the depositor; i = inactive; u = inconclusive; x = no result given. The list is not random: actives were taken first. Their share in the collection is about 0.28%. Unless noted, the call rests on the fitted dose curve; in most records, active means well fitted curve in the direction sought with a large enough effect; inconclusive means small, poorly fitted or top-dose-only effect, or another doubt; inactive means no such curve, though single readings can be large; an effect the other way counts as inactive or inconclusive.

SMILES	Tb PFK inh-1	Pin1 inhibitor	USP2a block	PI4K2A block	Tb PGK inh	TbPFK ATP	Tb PFK inh-2
Cc1cc(NS(=O)(=O)c2ccc(NC(=S)NCc3ccccc3)cc2)no1	19µM*	-9%	-1%	3	-4%	24µM*	u
O=C(CC(=O)Nc1cccnc1)Nc1cccnc1	0%	-1%	0%	3	-5%	x	x
COc1cc(C)c(NC(=O)C(=S)NCCc2ccccc2)cc1C	u	-5%	0%	3	-9%	24µM*	u
COc1cc(S(N)(=O)=O)cc(C(=O)O)c1OC	x	x	x	4	x	x	x
CCc1ccc(C2CCNCC2)cc1	x	x	x	1	x	x	x
Oc1cc2c(cc1O)C1c3ccc(O)c(O)c3OCC1(O)C2 (stereo unspecified)	u	u	4%	-10	u	u	0.85µM*
N#Cc1cccc2c1-c1ccccc1/C2=N/NC(N)=O	9%	4%	2%	5	i	x	x
CC(=O)Nc1ccc(S(=O)(=O)N2CCCN(S(=O)(=O)c3ccc4c(c3)OCCO4)CC2)cc1	x	2%	x	x	x	x	x
CC(C)(C)OC(=O)Cc1nnc(-c2nc3ccccc3[nH]2)s1	x	9%	x	x	x	x	x
OC[C@H]1O[C@@H](OCCc2ccc(O)cc2)[C@H](O)[C@@H](O)[C@H]1O	x	x	x	-1	x	x	x
CCOC(=O)c1c(-c2cccs2)csc1NC(=O)CC(C)C	-3%	u	0%	-8	-6%	x	x
CC(C)N(CCC(=O)c1ccc2ccccc2c1)Cc1ccccc1	u	u	3%	30	5%	30µM*	u
CN(C)CCn1nnnc1SCC1=C(C(=O)O)N2C(=O)[C@@H](NC(=O)Cc3csc(N)n3)[C@H]2SC1	12µM*	u	6%	u	-6%	6%	-7%
O=C(Cc1ccc(Cl)cc1)N/N=C/c1cccc(O)c1	9.5µM*	-6%	2%	4	i	11µM*	12µM*
O=C(/C=C/c1ccc(O)c(O)c1)OC(Cc1ccc(O)c(O)c1)C(=O)O (stereo unspecified)	2.7µM*	-10%	3%	-5	u	3.4µM*	u
C/C(=N\NC(=O)C(C)Nc1cccc(Cl)c1)c1ccc([N+](=O)[O-])cc1 (stereo unspecified)	u	1%	3%	-1	-9%	u	u
O=C(COC(=O)Cc1cccc(C(F)(F)F)c1)NCc1ccco1	8.5µM*	-6%	0%	-21	u	3.8µM*	11µM*
O=C1C2CC=C(Cl)CC2C(=O)N1CCN1CCOCC1 (stereo unspecified)	-1%	-2%	1%	-5	-2%	x	x
O=C(COc1ccc(Cl)cc1Cl)Nc1ccc(S(=O)(=O)NC2=NCCCCC2)cc1	15µM*	0%	1%	-5	3%	u	30µM*
Cc1cc(NS(=O)(=O)c2ccc(NC(=O)Cc3ccc([N+](=O)[O-])cc3)cc2)no1	2.4µM*	10%	0%	-3	4%	0.85µM*	1.5µM*
O=c1[nH]c2ccsc2c(=O)n1-c1ccc(F)c(Cl)c1	u	-6%	-2%	1	4%	-28%	29%
Cc1ccc(Cn2cc(C=O)c3ccccc32)cc1	-3%	-3%	2%	1	-6%	x	x
CC(C)CNC(=O)c1cccc(NC(=O)COc2ccc([N+](=O)[O-])cc2)c1	-8%	-2%	1%	1	-1%	x	x
Cc1cccc(OCC(=O)NNC(=O)c2cccs2)c1	-1%	-2%	-2%	3	-6%	x	x
CCn1cc(/C=N\NC(=O)Cc2ccc(Cl)cc2)cn1	19µM*	4%	6%	3	2%	7.6µM*	15µM*
SMILES	Tb PFK inh-1	Pin1 inhibitor	USP2a block	PI4K2A block	Tb PGK inh	TbPFK ATP	Tb PFK inh-2
COc1ccc(NC(=O)C(=O)NNC(=O)c2cccs2)cc1	u	u	2%	-1	-2%	-28%	u
N#Cc1c(Cl)cccc1Oc1ccc([S+](=O)([O-])N2CCN([S+](=O)([O-])c3c(F)cccc3F)CC2)cc1	x	18%	x	x	x	x	x
O=C(Nc1nc(-c2ccco2)c(-c2ccco2)s1)c1cnccn1	12µM*	u	-16%	-26	-14%	1%	0%
Cc1ccc(C)c(OCCCC(=O)Nc2ccc(N3CCOCC3)cc2)c1	u	x	-2%	x	x	16%	-5%
CC(NC(=O)CCC(=O)Nc1ccccc1O)c1ccccc1 (stereo unspecified)	x	-12%	x	-11	1%	x	x
Nc1ccc(C(=O)OCC(=O)Nc2cccc(S(=O)(=O)NC3=NCCCCC3)c2)cc1[N+](=O)[O-]	u	5%	-2%	3	2%	x	x
O=C(O)c1cccc(S(=O)(=O)N2CCN(S(=O)(=O)c3ccc4c(c3)OCCO4)CC2)c1	x	1%	x	x	x	x	x
Cc1ccc(CC(=O)NNC(=O)c2ccncc2)cc1C	u	3%	2%	4	-2%	13µM*	21µM*
O=C1c2ccccc2C(=O)N1c1noc2ccccc12	x	2%	x	x	x	x	x
Cc1ccc(Cl)c(OCC(=O)Nc2ccc(S(=O)(=O)NC3=NCCCCC3)cc2)c1	-2%	1%	-2%	5	5%	x	x
O=C1CCc2cc(S(=O)(=O)NCCC(=O)N3CCN(c4cccc(Cl)c4)CC3)ccc2N1	27µM*	2%	1%	2	-8%	17µM*	u
Cn1c(=O)n(C)c2cc(S(=O)(=O)Nc3ccccc3C(=O)O)ccc21	-9%	-7%	0%	-1	2%	x	x
CN(C)CCN1CCN(c2cccc(Cl)c2)C1=O	x	x	x	-2	x	x	x
CS(=O)(=O)N1CC(C(=O)NN)Oc2ccc(Cl)cc21 (stereo unspecified)	u	-6%	0%	-1	-8%	x	x
O=C(O)Cc1sc(-c2ccccc2Cl)nc1-c1ccccc1	u	-5%	-1%	2	-7%	0%	12%
CS(=O)(=O)N1CC(C(=O)NC2CC2)Oc2ccc(Cl)cc21 (stereo unspecified)	21µM*	-5%	2%	-8	-9%	13µM*	24µM*
C=CCNc1oc(-c2cccc(Cl)c2)nc1C#N	27µM*	2%	0%	7	0%	17µM*	30µM*
Cc1ccc(Cl)c(OCC(O)CNC(C)(C)C)c1 (stereo unspecified)	x	x	x	2	x	x	x
Cc1ccc(NS(=O)(=O)c2ccc3c(c2)CCO3)cc1C	x	-1%	x	x	x	x	x
